Laboratory results: ChEMBL document CHEMBL3988442, “University of Dundee, Small-Polar-MMV Screening Library” (2021)
For some assays here: Measured potencies and affinities stand elsewhere.

How the values were obtained:
Design in all cases: scale not given: direction of the effect not stated beside the values
[1] = target: Protein translocase subunit SecA (Escherichia coli (strain K12)) (UniProt P10408); test: Assay to Identify E. coli SecA ATPase Inhibitors; assay type: functional; conditions: 30 µM
Sequence of Protein translocase subunit SecA (Escherichia coli (strain K12)) (P10408 whole entry): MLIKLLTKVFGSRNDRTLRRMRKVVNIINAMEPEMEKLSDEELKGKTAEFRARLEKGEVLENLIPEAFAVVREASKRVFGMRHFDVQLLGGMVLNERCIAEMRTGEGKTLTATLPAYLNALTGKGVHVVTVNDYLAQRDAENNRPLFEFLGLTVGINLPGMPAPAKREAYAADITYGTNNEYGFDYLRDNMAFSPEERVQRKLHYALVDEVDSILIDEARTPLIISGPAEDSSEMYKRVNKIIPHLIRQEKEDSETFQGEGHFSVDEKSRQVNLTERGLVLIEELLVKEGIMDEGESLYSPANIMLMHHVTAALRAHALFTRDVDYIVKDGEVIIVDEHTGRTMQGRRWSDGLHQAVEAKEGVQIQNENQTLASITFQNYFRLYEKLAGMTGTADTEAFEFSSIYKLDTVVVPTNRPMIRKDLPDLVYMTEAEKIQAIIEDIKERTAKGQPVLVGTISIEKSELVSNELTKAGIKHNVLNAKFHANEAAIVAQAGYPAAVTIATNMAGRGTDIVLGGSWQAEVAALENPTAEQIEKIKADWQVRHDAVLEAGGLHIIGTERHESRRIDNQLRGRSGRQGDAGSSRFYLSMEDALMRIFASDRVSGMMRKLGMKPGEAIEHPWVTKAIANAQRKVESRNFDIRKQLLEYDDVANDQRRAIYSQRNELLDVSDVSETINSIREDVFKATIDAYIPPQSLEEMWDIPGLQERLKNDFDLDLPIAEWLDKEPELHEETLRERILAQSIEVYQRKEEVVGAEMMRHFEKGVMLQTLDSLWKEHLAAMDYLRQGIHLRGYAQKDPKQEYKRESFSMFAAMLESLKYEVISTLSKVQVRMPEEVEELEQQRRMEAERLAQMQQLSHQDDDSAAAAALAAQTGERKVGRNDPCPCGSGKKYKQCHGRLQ

[2] = target: T1, Ubiquitin-activating enzyme e1, putative (Leishmania donovani (strain BPK282A1)) (UniProt E9BSI1); test: Leishmania donovani Ubiquitin Activating Enzyme (LdE1); assay type: functional; conditions: 30 µM
T1 sequence (whole entry): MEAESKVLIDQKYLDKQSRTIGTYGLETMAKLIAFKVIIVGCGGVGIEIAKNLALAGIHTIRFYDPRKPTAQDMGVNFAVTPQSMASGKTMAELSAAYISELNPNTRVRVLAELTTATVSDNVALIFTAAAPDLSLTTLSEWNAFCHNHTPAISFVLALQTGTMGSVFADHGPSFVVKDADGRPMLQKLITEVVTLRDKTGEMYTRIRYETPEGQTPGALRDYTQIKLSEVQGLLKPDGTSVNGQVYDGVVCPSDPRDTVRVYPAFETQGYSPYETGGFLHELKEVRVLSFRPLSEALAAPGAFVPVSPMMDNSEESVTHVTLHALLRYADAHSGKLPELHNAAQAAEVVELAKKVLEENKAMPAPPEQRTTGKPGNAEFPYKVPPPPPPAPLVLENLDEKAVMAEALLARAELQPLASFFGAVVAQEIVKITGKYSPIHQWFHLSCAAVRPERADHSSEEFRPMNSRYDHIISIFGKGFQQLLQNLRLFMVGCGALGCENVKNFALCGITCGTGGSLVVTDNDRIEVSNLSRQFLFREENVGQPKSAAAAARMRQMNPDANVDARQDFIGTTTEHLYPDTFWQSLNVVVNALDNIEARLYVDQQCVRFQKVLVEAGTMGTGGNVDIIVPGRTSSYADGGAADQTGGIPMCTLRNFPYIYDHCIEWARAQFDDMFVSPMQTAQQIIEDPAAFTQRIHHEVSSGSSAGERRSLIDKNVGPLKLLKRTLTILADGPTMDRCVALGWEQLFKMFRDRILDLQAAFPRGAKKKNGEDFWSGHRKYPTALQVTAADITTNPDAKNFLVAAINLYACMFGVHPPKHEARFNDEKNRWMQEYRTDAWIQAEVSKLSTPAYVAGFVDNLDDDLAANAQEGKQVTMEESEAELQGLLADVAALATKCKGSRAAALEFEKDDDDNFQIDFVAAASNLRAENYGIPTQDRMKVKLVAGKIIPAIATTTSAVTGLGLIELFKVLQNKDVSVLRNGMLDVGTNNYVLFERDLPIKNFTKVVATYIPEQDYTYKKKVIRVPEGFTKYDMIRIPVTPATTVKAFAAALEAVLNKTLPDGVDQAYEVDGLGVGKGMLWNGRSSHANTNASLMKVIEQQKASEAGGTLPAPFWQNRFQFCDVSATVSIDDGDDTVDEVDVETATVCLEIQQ

[3] = target: AMP-activated protein kinase, AMPK (Homo sapiens) (UniProt P54646+O43741+P54619+Q9UGJ0+Q9Y478+Q13131+Q9UGI9); test: AMP-dependent Kinase enzyme assay. An in vitro enzyme assay that detects ADP turnover that is directly proportional to AMPK activity. This uses naive AMPK that is activated during the assay with MK-8722; assay type: functional; conditions: 30 µM
[4] = target: Sialic acid-binding Ig-like lectin 9 (Homo sapiens) (UniProt Q9Y336); test: Hs-Siglec9 ALPHAscreen SOP 20170721; conditions: 10 µM
Sequence of Sialic acid-binding Ig-like lectin 9 (Homo sapiens) (Q9Y336 whole entry): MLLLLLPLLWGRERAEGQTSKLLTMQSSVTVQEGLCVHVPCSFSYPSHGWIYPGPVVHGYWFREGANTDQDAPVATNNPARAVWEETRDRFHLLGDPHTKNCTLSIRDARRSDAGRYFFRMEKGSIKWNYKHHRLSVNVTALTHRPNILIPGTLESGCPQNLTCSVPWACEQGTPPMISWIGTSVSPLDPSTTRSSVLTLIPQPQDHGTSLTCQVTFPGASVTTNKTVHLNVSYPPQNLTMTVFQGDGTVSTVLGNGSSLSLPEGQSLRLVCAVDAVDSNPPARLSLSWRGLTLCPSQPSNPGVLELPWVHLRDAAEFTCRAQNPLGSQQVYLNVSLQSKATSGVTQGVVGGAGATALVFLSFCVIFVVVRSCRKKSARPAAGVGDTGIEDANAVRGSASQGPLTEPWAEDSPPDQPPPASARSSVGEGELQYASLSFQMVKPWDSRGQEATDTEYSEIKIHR

[5] = test system: Trypanosoma cruzi; test: Trypanosoma cruzi phosphomannomutase and mannose-1-phosphate guanylyltransferase assay; assay type: functional; conditions: 10 µM
[6] = target: T2, Arginase-2, mitochondrial (Homo sapiens) (UniProt P78540); test: in vitro enzyme assay to detect the production of urea directly proportional to the activity of Arginase II; assay type: functional; conditions: 33.3 µM; further: in the data most compounds retested in dose-response had high values
T2 sequence (whole entry): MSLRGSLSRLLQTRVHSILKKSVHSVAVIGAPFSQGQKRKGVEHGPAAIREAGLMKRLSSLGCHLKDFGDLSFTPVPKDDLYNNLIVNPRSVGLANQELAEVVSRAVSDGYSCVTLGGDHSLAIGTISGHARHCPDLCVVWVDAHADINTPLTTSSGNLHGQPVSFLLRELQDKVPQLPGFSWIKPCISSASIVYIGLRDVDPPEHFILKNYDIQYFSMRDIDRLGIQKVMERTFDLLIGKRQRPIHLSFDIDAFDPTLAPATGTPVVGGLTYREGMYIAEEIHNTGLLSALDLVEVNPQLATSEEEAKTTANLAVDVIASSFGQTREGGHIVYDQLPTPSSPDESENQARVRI

[7] = target: T3, Proteasome subunit beta (Trypanosoma cruzi) (UniProt O96673); test: Trypanosoma cruzi proteasome chymotrypsin-like activity (TcProtChymo) assay.; further: in the data most compounds retested in dose-response had high values; assay type: functional; conditions: 9.37 µM
T3 sequence (whole entry): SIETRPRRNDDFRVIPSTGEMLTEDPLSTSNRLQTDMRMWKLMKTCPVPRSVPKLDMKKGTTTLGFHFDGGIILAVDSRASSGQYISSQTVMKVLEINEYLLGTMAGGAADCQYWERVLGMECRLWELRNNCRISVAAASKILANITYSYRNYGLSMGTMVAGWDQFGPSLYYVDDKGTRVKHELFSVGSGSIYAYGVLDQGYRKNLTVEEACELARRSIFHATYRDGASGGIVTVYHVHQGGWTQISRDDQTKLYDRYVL

[8] = species on record: Homo sapiens; test: To identify inhibition of the IFN signalling (Jak-Stat) pathway via expression of an eGFP reporter gene under the control of an IFN-stimulated response element (ISRE) containing MxA promoter.; assay type: functional; conditions: 30 µM
[9] = target: T4, Tyrosyl-tRNA synthetase, putative (Trypanosoma cruzi (strain CL Brener)) (UniProt Q4DSP6); test: Trypanosoma cruzi tyrosyl tRNA synthetase (TcYRS) _High Tyrosine SOP; assay type: functional; conditions: 30 µM; further: in the data most compounds retested in dose-response had high values
T4 sequence (whole entry): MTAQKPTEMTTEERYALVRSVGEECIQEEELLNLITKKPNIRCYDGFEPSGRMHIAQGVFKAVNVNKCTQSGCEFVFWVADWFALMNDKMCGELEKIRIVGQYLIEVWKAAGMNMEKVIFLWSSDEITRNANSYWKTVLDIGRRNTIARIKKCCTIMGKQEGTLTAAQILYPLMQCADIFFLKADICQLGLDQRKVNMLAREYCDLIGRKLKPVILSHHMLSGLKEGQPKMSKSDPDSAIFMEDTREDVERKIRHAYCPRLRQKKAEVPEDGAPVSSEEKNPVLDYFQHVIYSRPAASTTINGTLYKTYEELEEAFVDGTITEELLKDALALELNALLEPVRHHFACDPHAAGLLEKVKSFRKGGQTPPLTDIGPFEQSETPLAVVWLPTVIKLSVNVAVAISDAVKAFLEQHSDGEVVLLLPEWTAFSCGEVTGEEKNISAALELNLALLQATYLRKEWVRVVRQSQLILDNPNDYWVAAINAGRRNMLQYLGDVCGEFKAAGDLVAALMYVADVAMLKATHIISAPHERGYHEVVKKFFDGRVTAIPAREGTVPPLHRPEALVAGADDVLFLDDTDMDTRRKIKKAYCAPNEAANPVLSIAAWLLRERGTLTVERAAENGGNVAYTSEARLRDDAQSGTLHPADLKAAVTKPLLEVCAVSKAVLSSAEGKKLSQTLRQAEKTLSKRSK

[10] = target: T4, Tyrosyl-tRNA synthetase, putative (Trypanosoma cruzi (strain CL Brener)); test: Trypanosoma cruzi tyrosyl tRNA synthetase (TcYRS) SOP; assay type: functional; conditions: 30 µM
[11] = target: Chromo domain-containing protein 1 (Saccharomyces cerevisiae (strain ATCC 204508 / S288c) (Baker's yeast)) (UniProt P32657); test: ScCHD-1 Enzyme Inhibition Assay; assay type: functional; conditions: 30 µM; further: in the data most compounds retested in dose-response had high values
Sequence of Chromo domain-containing protein 1 (Saccharomyces cerevisiae (strain ATCC 204508 / S288c) (Baker's yeast)) (P32657 whole entry, the tested form may be a part): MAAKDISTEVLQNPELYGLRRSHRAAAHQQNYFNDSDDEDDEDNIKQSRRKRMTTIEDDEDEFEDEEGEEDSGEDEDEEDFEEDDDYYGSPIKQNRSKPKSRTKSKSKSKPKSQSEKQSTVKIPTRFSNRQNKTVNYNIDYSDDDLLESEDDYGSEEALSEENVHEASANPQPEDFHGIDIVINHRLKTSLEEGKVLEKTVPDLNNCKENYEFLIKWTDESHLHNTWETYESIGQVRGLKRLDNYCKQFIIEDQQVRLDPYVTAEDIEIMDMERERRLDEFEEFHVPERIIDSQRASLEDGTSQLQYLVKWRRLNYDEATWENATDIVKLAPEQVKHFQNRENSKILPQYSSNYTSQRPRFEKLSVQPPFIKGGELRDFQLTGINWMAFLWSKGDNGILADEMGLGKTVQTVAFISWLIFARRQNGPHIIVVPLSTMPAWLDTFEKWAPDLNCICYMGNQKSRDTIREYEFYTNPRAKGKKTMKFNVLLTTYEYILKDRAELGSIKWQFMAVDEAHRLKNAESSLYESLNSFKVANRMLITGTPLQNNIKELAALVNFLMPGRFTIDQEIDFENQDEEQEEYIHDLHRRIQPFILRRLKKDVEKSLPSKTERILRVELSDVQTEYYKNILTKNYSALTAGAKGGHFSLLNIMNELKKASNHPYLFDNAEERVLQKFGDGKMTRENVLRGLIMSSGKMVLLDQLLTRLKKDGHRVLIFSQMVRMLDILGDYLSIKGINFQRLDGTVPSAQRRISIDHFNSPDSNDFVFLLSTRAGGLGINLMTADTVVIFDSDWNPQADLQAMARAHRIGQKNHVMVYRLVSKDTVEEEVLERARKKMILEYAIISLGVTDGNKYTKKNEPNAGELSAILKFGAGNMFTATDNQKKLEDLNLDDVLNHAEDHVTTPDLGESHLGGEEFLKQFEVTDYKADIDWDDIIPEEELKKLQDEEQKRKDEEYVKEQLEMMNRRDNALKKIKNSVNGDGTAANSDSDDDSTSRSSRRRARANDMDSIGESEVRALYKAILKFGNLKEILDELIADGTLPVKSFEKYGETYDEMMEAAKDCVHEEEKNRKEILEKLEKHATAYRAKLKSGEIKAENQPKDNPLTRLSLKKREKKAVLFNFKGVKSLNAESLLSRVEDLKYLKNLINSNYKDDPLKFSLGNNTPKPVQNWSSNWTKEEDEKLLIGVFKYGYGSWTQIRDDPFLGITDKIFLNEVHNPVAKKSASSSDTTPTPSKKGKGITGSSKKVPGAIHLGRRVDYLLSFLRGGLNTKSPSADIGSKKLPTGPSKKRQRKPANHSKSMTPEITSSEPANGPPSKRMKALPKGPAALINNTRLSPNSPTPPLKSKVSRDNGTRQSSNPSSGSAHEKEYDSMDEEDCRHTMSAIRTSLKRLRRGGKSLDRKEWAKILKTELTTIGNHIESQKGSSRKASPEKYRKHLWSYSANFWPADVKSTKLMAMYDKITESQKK

Compound | Percent Effect [1] | Percent Effect [2] | Percent Effect [3] | Percent Effect [4] | Percent Effect [5] | Percent Effect [6] | Percent Effect [7] | Percent Effect [8] | Percent Effect [9] | Percent Effect [10] | Percent Effect [11]
CCc1nc(CN2CCCN(C(=O)C(C)n3cncn3)CC2)cs1 (configuration not stated) | -4.01% | 2.6% | -3.41% | 4.94% | -6.93% | 6.05% | 4.05% | 19.8% | 4.85% | 2.44% | -3.41%
COc1ccc(CNC(=O)c2nn(C)c3c2CS(=O)(=O)CC3)cc1OC | -1.94% | 6.67% | 4.43% | 3.41% | -2.16% | -11.8% | 14.8% | 5.39% | 3.17% | 17.9% | -9.43%
Cc1cc(NC(=O)NCc2cccnc2OC(C)C)n(C)n1 | -2.88% | 8.86% | 1.26% | 3.66% | 0.103% | -1.07% | 19.4% | 4.52% | 3.12% | 12.7% | -22.1%
COc1ccc(OC)c(-c2nc(CN(C)Cc3nncn3C)c(C)o2)c1 | -4.01% | 11% | 12% | -0.646% | -1.57% | 0.909% | 13.7% | -0.225% | 7.53% | 15% | -5.1%
FC(F)(F)Cc1noc(CN2CCCC2c2noc(C3CC3)n2)n1 (configuration not stated) | -1.65% | 13.5% | -5.95% | 4.29% | 4.06% | -10.8% | 5.59% | 7.37% | 7.39% | 23.5% | -9.28%
CCOCCCNC(=O)c1ccccc1S(C)(=O)=O | -4.36% | 0% | 7.43% | 5.86% | 2.82% | -8.28% | 11.6% | -12.4% | 1.06% | 5.2% | 0.767%
N#Cc1ccccc1OCCN1CCC(N2CCNC2=O)CC1 | -1.9% | 5.41% | -4.78% | 2.6% | 0.65% | -1.29% | 6.28% | 8.35% | 6.93% | 13.4% | -0.203%
CCS(=O)(=O)N(C)C1CCN(C(=O)c2cccc(Cl)c2)CC1 | -3.98% | 16.2% | -9.5% | 1.05% | 4.3% | 11.2% | 9.38% | -0.31% | 6.93% | 11% | -6.5%
CN1CCCC(Cc2cncc(C(=O)NCC3CC3)c2)C1 (configuration not stated) | -4.88% | 1.35% | 8.98% | 0.654% | 0.79% | -2.09% | 4.68% | 7.04% | 5.38% | 11.7% | -7.98%
CNS(=O)(=O)CCCN1CCCC1c1cc(C)on1 (configuration not stated) | -2.37% | 0% | 1.65% | -3.19% | -3.68% | -1.52% | 4.5% | 13.8% | 0.493% | -3.8% | 0.192%
O=C(Nc1ccc(CCN2CCC(O)CC2)cc1)Nc1cccnc1 | -1.45% | 5.41% | -3.72% | 8.33% | -1.54% | -1.91% | 18.4% | 8.03% | 6.88% | 4.88% | -3.57%
O=C(CCCNc1ncccn1)N1CCCC(n2cccn2)C1 (configuration not stated) | -7.67% | -1.27% | 0.0579% | -1.81% | -3.18% | -4.52% | 2.23% | 14.1% | -3.12% | -2.53% | -14.1%
Cc1ncc(CNC(=O)Cc2ccc(Cl)cc2)c(C2CCCN2C)n1 (configuration not stated) | -5.53% | -1.35% | 18.1% | 5% | -2.96% | -2.55% | 8.74% | 1.58% | -1.07% | -1.3% | 0.76%
COC(=O)c1ccc(N2CCN(CCC(=O)NC(N)=O)C(C)C2)cc1 (configuration not stated) | -5.21% | 15.8% | -4.81% | 0.77% | -5.51% | -0.719% | -2.45% | 5.46% | 5.42% | 13.6% | 2.67%
CC(C)(C)c1nnc(CN2CCN(S(C)(=O)=O)CC2)o1 | -2.63% | 13.5% | -2.69% | 19.5% | 3.48% | 1.43% | 12.1% | 5.81% | 2.65% | 12.2% | -3.73%
Cc1nn(C)c(C)c1CNCc1ccnc(N2CCOCC2)c1 | -6.06% | 1.27% | 2.39% | -0.497% | 2.56% | -0.645% | -1.03% | 24% | -1.04% | -2.53% | -31.5%
Cc1oc(-c2ccsc2)nc1CC(=O)NCCS(C)(=O)=O | -3.85% | 5.2% | 2.35% | 5.36% | -2.26% | -4.14% | 9.48% | 3.37% | -1.07% | 6.17% | -2.55%
COCCO[C@H]1CCN(C(=O)c2ccc[nH]2)[C@H]1Cc1ccncc1 | -5.53% | 0% | 12.9% | 1.19% | -3.74% | -2.1% | 2.73% | -2.22% | 3.19% | 6.41% | 0.525%
CCc1nc(CC(=O)Nc2cnn(CC3CCCO3)c2)cs1 (configuration not stated) | -2.62% | 8.11% | -12.1% | -2.05% | -0.965% | -1.43% | 7.59% | 0.276% | -4.76% | -2.44% | -1.6%
CC(NC(=O)N(C)Cc1ccsc1)c1ccc2c(c1)NC(=O)CO2 (configuration not stated) | -2.37% | 13.2% | 0.427% | 7.9% | 6.39% | 1.15% | 8.52% | 9.49% | 5.39% | 19.5% | -10.1%
C=Cn1ncc(CN2C[C@@H]3CCCN3C[C@H]2CCSC)c1C | -0.255% | 1.35% | 5.26% | 9.13% | 4.94% | -1.16% | 9.36% | 15.9% | 1.07% | 1.3% | -6.62%
CN(Cc1cnccn1)C(=O)c1ccnc(OC2CCC2)c1 | 2.54% | -2.7% | 1.16% | 4.85% | 0.193% | 1.43% | 1.9% | 4.71% | -0.529% | 4.88% | 8.01%
